Our source for the Potency values is PubChem BioAssay (Tox21).

Test [1] in a line: qHTS assay to identify small molecule antagonists of the estrogen receptor alpha (ER-alpha) signaling pathway using the BG1 cell line in the presence of 0.1 nM 17-beta-estradiol - cell viability counter screen (AID 1259241). Also: nearly all actives have a fitted effect of over 40% in size. Also: potency is read from the fitted curve at half-maximal effect. The method in brief:
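VM7Luc4E2 cells (endogenous ER-alpha, 4×ERE-luciferase), hormone-starved 5 days in charcoal-stripped FBS, were treated with compounds plus 0.1 nM 17beta-estradiol for 22 hr at 37C; viability read in same wells as CellTiter-Fluor live-cell protease fluorescence.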
(qHTS replaces the single test concentration by a dilution series.)

The nature of test [2]: qHTS assay to identify small molecule antagonists of the androgen receptor (AR) signaling pathway using the MDA cell line in the presence of 0.5 nM R1881 - cell viability counter screen (AID 1259242). Also: nearly all actives have a fitted effect of over 45% in size. Also: potency is read from the fitted curve at half-maximal effect. Put shortly: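 qHTS format. MDA-kb2 (MMTV-luc, AR/GR responsive) + cpd + 0.5 nM R1881 final, 16 hr 37C/0% CO2 → CellTiter-Fluor 30 min → fluorescence intensity.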
Test [3] deals with Androgen receptor (Homo sapiens) (UniProt P10275). Nature of the test: qHTS assay to identify small molecule antagonists of the androgen receptor (AR) signaling pathway using the MDA cell line in the presence of 0.5 nM R1881 (AID 1259243). Also: nearly all actives have a fitted effect of over 50% in size. Also: potency is read from the fitted curve at half-maximal effect. The method in brief:
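Antagonist mode quantitative HTS in MDA-kb2 MMTV-luciferase cells, agonist R1881 at 0.5 nM final, 16 hr exposure at 37C and 0% CO2, luminescent detection.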

The nature of test [4]: qHTS assay to identify small molecule HDAC inhibitors (AID 1259364). Also: potency is read from the fitted curve at half-maximal effect.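 Also: wild-type HCT-116 cells with endogenous class I/II HDAC activity; nearly all actives have a fitted effect of over 45% in size.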 The method in brief: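 Quantitative high-throughput format: overnight-seeded HCT-116 cells got compounds for 2 hr at 37C; HDAC-Glo I/II reagent added, 30 min RT, luminescence measured.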
Test [5] in a line: qHTS assay to identify small molecule HDAC inhibitors - cell viability counter screen (AID 1259365). Also: nearly all actives have a fitted effect of over 50% in size. Also: potency is read from the fitted curve at half-maximal effect. Put shortly: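 Wild-type HCT-116 cells were seeded at 1,500 per well, incubated overnight at 37 C, then exposed to compounds in DMSO for 2hr. Viability was read by CellTiter-Glo luminescence after 30min at room temperature.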
The nature of test [6]: qHTS assay to identify small molecule agonists of the sonic hedgehog signaling (Shh) pathway - cell viability counter screen (AID 1259366). Also: nearly all actives have a fitted effect of over 50% in size. Also: potency is read from the fitted curve at half-maximal effect. The method in brief: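 NIH/3T3-derived 3T3 Gli1-Luc cells (stable Gli1-responsive firefly luciferase reporter) were seeded, rested 4 hr at 37 C/5% CO2, then exposed to compounds in DMSO for 24 hr; viability was read by CellTiter-Fluor fluorescence in the same wells.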

A short description of test [7]: qHTS assay to identify small molecule antagonists of the sonic hedgehog signaling (Shh) pathway - cell viability counter screen (AID 1259367). Also: nearly all actives have a fitted effect of over 55% in size. Also: potency is read from the fitted curve at half-maximal effect. The method in brief: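 Viability was read by CellTiter-Fluor fluorescence in the same wells, reagent added 23 hr into compound treatment and incubated 1 hr at 37C. The 3T3 Gli1-Luc reporter cells (2,000/well) received conditioned medium after compound and ran 24 hr.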

The nature of test [8]: qHTS assay to identify small molecule antagonists of the sonic hedgehog signaling (Shh) pathway (AID 1259369; calls by dose curve; also: nearly all actives have a fitted effect of over 45% in size; also: potency is read from the fitted curve at half-maximal effect). Put shortly:
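Stable Gli1-Luc reporter NIH/3T3 clone; quantitative HTS in stimulated mode with conditioned medium. Luminescence measured after 24hr compound treatment at 37 C.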

A short description of test [9]: qHTS assay to identify small molecule antagonists of the estrogen receptor beta (ER-beta) signaling pathway - cell viability counter screen (AID 1259382). Also: nearly all actives have a fitted effect of over 55% in size. Also: potency is read from the fitted curve at half-maximal effect. The method in brief: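 Viability is scored by CellTiter-Glo luminescence (30 min, room temperature) in ER-beta-UAS-bla HEK293T wells already read for reporter fluorescence. Compound exposure lasts 16 hr at 37C alongside 1nM 17-beta-estradiol in charcoal-stripped serum medium.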

A short description of test [10]: qHTS assay to identify small molecule agonists or antagonists of the thyroid stimulating hormone receptor (TSHR) signaling pathway - wild type cell line counter screen (AID 1259384; calls by dose curve). Put shortly:
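Counter screen in untransfected Hek293: compounds (15-point titration, triplicate) plus phosphodiesterase inhibitor Ro20-1724 added after 18 h plating; 30 min RT. Intracellular cAMP via competitive d2/cryptate immunoassay, 1 h incubation.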

Test [11] is described as follows: qHTS assay to identify small molecule agonists of the sonic hedgehog signaling (Shh) pathway (AID 1259368; calls by dose curve; also: nearly all actives have a fitted effect of over 15% in size; also: potency is read from the fitted curve at half-maximal effect). Put shortly:
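Quantitative high-throughput format using a Gli1-driven firefly luciferase reporter line derived from NIH/3T3 cells. After a 24 hr compound treatment at 37 C and 5% CO2, luminescence reported Gli1 response element activity.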

Test [12] in a line: qHTS assay to identify small molecule agonists of the androgen receptor (AR) signaling pathway in the presence of an antagonist - cell viability counter screen (AID 1259379). Also: nearly all actives have a fitted effect of over 25% in size. Also: potency is read from the fitted curve at half-maximal effect. The method in brief:
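Nilutamide-containing (3.0uM final) MDA-kb2 cultures, 3,000 cells/well, were treated with compounds across 15 concentrations. After 16 hr at 37C with no CO2, cell viability was determined by CellTiter-Fluor fluorescence in the luciferase assay wells.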

In test [13] the target is Thyrotropin receptor (Homo sapiens) (UniProt P16473). The experiment in a line: qHTS assay to identify small molecule antagonists of the thyroid stimulating hormone receptor (TSHR) signaling pathway (AID 1259385; calls by dose curve; also: nearly all actives have a fitted effect of over 20% in size; also: potency is read from the fitted curve at half-maximal effect). The method in brief: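 Antagonist mode: compound-treated TSHR-expressing HEK293 cells were stimulated with 1.5 ng/mL TSH (final) in presence of Ro20-1724 for 30 min at RT. HTRF cAMP detection after 1 h; each compound tested at 15 concentrations, triplicate.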
Sequence of Thyrotropin receptor (Homo sapiens) (P16473 whole entry, looked up): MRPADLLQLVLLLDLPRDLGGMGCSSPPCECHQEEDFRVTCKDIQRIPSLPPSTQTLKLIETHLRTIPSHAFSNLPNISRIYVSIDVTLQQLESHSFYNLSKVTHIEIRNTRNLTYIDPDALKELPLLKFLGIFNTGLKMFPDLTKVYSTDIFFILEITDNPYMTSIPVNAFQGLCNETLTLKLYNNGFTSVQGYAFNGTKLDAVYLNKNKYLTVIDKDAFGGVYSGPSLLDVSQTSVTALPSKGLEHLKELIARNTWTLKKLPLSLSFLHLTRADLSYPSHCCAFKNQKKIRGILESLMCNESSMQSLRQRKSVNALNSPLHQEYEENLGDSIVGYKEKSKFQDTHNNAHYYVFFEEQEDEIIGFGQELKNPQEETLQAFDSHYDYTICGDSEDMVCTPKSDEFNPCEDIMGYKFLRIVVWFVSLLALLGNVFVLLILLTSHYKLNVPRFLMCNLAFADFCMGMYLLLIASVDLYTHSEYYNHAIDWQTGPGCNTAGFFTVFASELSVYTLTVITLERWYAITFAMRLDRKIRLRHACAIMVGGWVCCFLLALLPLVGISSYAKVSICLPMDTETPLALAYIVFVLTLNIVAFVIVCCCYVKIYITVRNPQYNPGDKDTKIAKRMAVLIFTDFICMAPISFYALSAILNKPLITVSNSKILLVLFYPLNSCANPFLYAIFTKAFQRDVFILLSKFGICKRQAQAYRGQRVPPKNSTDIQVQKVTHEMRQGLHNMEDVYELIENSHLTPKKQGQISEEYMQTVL

Test [14] can be described thus: qHTS assay to identify small molecule agonists of the estrogen receptor alpha (ER-alpha) signaling pathway in the presence of an antagonist - cell viability counter screen (AID 1259386).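 Also: cells exposed to compounds for 22 h at 37 °C before the viability read; nearly all actives have a fitted effect of over 30% in size.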 Also: potency is read from the fitted curve at half-maximal effect. Put shortly: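 In this counter screen, compound effects on VM7Luc4E2 viability were tested in the presence of the antagonist ICI-182,780 at 10.0nM final. Compounds were dosed at 15 concentrations, exposure lasted 22hr, and the CellTiter-Fluor signal was read.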

In test [15] the target is Estrogen receptor (Homo sapiens) (UniProt P03372). Nature of the test: qHTS assay to identify small molecule antagonists of the estrogen receptor alpha (ER-alpha) signaling pathway using the BG1 cell line in the presence of 0.1 nM 17-beta-estradiol (AID 1259244). Also: nearly all actives have a fitted effect of over 50% in size. Put shortly:
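Reporter is a stably transfected luciferase under four estrogen responsive elements in VM7Luc4E2 cells expressing native full-length ER-alpha; inhibition of 0.1 nM (final) 17beta-estradiol-driven signal over 22 h is read by luminescence.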

In test [16] the target is Androgen receptor (Homo sapiens) (UniProt P10275). The experiment in a line: qHTS assay to identify small molecule agonists of the androgen receptor (AR) signaling pathway in the presence of an antagonist (AID 1259381; calls by dose curve; also: nearly all actives have a fitted effect of over 15% in size). The method in brief: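 Reporter-gene luminescence from MDA-kb2 cells exposed 16hr at 37C (0% CO2) to 15-point compound titrations with 3.0uM final nilutamide as AR antagonist.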
Sequence of Androgen receptor (Homo sapiens) (P10275 whole entry, looked up): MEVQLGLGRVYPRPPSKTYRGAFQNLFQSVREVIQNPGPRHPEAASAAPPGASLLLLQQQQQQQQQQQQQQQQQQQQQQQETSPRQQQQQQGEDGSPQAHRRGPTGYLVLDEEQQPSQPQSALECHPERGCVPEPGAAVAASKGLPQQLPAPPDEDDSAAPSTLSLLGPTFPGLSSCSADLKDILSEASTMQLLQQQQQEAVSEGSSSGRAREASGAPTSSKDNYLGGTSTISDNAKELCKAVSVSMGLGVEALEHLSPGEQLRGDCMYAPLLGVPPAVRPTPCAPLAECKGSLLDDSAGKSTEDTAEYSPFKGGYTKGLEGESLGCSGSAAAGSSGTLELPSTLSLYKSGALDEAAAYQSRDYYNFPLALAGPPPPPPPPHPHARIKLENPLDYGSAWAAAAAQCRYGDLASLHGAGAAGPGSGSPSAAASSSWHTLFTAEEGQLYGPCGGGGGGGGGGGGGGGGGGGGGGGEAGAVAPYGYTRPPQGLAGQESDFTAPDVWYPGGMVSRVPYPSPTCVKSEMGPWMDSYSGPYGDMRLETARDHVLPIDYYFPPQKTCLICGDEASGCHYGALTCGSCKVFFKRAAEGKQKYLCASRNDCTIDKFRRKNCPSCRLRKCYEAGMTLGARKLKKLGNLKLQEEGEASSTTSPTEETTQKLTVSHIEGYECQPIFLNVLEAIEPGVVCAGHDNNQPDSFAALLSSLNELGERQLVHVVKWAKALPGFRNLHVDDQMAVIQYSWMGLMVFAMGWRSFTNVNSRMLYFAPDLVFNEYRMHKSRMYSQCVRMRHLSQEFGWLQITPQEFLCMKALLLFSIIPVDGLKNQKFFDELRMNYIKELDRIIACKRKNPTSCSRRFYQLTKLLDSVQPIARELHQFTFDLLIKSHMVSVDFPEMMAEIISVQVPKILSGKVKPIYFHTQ

Test [17] concerns the target Estrogen receptor (Homo sapiens) (UniProt P03372). The experiment in a line: qHTS assay to identify small molecule agonists of the estrogen receptor alpha (ER-alpha) signaling pathway in the presence of an antagonist (AID 1259383; calls by dose curve; also: top concentration of the series differs between compounds; nearly all actives have a fitted effect of over 15% in size). The method in brief:
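Readout was ERE-driven luciferase luminescence in VM7Luc4E2 cells, which express full-length ER-alpha endogenously. Compounds were tested at 15 concentrations for 22hr alongside 10.0nM ICI-182,780 (final concentration).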

Test [18] has as its target Estrogen receptor beta (Homo sapiens) (UniProt Q92731). Nature of the test: qHTS assay to identify small molecule agonists of the estrogen receptor beta (ER-beta) signaling pathway (AID 1259377; active = well fitted activation curve with a large enough effect in the signal ratio in the repeat runs, not every such curve was filed as active; the % refers to the signal ratio; also: potency is read from the fitted curve at half-maximal effect). Put shortly: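 ER-beta-UAS-bla HEK293T (GripTite) cells carrying a UAS-driven beta-lactamase reporter, in medium with 2% charcoal-stripped FBS, were exposed to compounds for 16 hr at 37C; LiveBLAzer B/G FRET substrate was then added and fluorescence read after 2 hours at room temperature.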

Test [19] is described as follows: qHTS assay to identify small molecule agonists of the estrogen receptor beta (ER-beta) signaling pathway - cell viability counter screen (AID 1259380). Also: nearly all actives have a fitted effect of over 30% in size. Also: potency is read from the fitted curve at half-maximal effect. Put shortly:
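Steps: plate ER-beta-UAS-bla HEK293T cells, rest 6 hr; add compounds in DMSO; incubate 16 hr at 37C, 5% CO2; add FRET substrate 2 hr; add CellTiter-Glo, wait 30 min at room temperature; read luminescence.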

Molecules are shown by their SMILES. Where “and” joins values, the source holds several entries; their conditions need not be identical. Equal values may be shown once. Results filed as inconclusive are left out. Some compounds were tested as several samples or in several runs, with calls that do not always agree. Calls of active or inactive are those of the source. Unless noted, calls follow the shape of the dose curve; as a rule, active = well fitted curve in the direction sought with a large enough effect in the repeat runs; inconclusive = weak or mixed curves; inactive = no such curve, though single readings can be large; an effect the other way counts as inactive or inconclusive.

Sequence of Estrogen receptor (Homo sapiens) (P03372 whole entry, looked up): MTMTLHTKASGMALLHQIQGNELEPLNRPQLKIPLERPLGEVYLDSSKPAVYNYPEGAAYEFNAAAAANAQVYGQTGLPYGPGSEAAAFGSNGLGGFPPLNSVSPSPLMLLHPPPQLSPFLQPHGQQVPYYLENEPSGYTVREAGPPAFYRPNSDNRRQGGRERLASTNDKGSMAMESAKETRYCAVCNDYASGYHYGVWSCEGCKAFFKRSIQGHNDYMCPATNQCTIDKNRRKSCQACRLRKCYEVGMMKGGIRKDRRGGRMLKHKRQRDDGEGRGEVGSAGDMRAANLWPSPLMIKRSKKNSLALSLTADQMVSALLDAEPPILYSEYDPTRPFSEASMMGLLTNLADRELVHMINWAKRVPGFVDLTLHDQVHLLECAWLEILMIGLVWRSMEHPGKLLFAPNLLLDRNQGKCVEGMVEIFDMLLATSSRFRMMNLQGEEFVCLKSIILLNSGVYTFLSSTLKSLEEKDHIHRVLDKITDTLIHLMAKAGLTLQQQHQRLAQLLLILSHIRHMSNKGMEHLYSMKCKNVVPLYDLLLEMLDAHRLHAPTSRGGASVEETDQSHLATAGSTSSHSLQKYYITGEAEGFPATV
Sequence of Estrogen receptor beta (Homo sapiens) (Q92731 whole entry, looked up): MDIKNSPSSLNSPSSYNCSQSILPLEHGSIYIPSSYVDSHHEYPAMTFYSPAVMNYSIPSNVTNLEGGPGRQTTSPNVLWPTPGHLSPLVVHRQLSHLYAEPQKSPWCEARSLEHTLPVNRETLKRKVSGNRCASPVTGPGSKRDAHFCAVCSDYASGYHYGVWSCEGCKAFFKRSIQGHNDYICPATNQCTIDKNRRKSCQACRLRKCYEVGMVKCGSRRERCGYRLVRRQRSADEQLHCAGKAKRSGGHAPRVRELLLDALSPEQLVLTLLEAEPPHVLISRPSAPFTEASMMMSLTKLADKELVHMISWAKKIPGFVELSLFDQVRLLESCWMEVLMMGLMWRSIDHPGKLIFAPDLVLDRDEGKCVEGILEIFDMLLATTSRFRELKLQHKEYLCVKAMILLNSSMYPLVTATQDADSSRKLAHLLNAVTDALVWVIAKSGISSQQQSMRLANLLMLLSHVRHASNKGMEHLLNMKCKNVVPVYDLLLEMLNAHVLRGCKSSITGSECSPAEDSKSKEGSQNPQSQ

Regarding `O=C1C2(Cl)C3(Cl)C4(Cl)C(Cl)(Cl)C5(Cl)C3(Cl)C1(Cl)C5(Cl)C24Cl` (centres undefined), the Potency result in [1], in [4], in [5] and in [10] was “inactive” throughout. Moreover, the Potency in test [2] is 60.1 µM (active); in test [3], “inactive and 65.7 µM (active)”; in [6], 26.9 µM (active); in test [7], 37.9 µM (active) and 58.5 µM (active); in test [8], 12 µM (active) and 29.3 µM (active); in test [9] it was 26.9 µM (active) and 58.5 µM (active).
Consider `O=c1[nH]c(Cl)c(Cl)cc1Cl`, for which the Potency entry in test [1], in [2], in [3], in test [6], in test [7] and in test [11] was “inactive” throughout. The Potency entry in [8], in test [12], in test [10], in [13] and in [14] was “inactive” in each case.
In the case of `Cc1ccccc1OP(=O)(Oc1ccccc1C)Oc1ccccc1C`, the Potency entry in test [1], in test [2], in test [15], in test [4], in [5] and in [6] was “inactive” throughout. The Potency entry in test [11], in test [12], in [16], in test [17], in test [10] and in [13] was “inactive” each time. In test [3], the Potency is 48.8 µM (active).
`S=C=NCCc1ccccc1`: the Potency entry in [1], in [2], in test [15], in test [4], in test [6] and in [7] was “inactive” throughout. The Potency result in test [8], in [18], in [16], in test [9], in test [10] and in test [13] was “inactive” each time. Further, the Potency result in [14] was “inactive”. Also, the Potency in test [3] is 48.7 µM (active); in [11], 61.3 µM (active).
Turning to `C=CC(=O)[O][Sn]([CH2]CCC)([CH2]CCC)[CH2]CCC`, the Potency in test [1] was 27.3 µM (active); in test [2], 1.09 µM (active); in test [3] it was 0.545 µM (active); in test [5], 19.3 µM (active); in test [6], 0.243 µM (active); in [7], 1.09 µM (active). Also, the Potency in [8] is 486 nM (active); in [12] it was 4.33 µM (active); in test [19], 2.43 µM (active); in [9] it was 3.06 µM (active); in test [13], 13.7 µM (active); in test [14], 10.9 µM (active). In addition, the Potency entry in [4], in test [11], in test [16] and in [17] was “inactive” throughout.
As to `C[C@]12CC[C@H]3[C@@H](CCC4=CC(=O)CC[C@@H]43)[C@@H]1CC[C@@H]2OC(=O)CCc1ccco1`, the Potency entry in test [1], in test [2], in [3], in test [4], in [6] and in test [7] was “inactive” in each case. In addition, the Potency entry in test [11], in [8], in test [12], in test [19], in test [9] and in test [10] was “inactive” in each case. Besides, in test [14], the Potency result is “inactive”. Also, the Potency in test [18] is 2.66 µM (active).
As for `N#CC(C#N)=NNc1cccc(Cl)c1`, the Potency is 12.2 µM (active) in test [1]; 2.43 µM (active) in test [2]; 1.54 µM (active) in test [3]; 24.3 µM (active) in test [4]; 27.3 µM (active) in test [6]; 27.3 µM (active) in [7]. For the same compound, the Potency in test [8] was 1090 nM (active); in [12] it was 1.93 µM (active); in test [19], 15.4 µM (active); in test [14], 21.7 µM (active). Moreover, the Potency entry in [5], in test [11], in test [17], in [10] and in test [13] was “inactive” in each case.
